In PubChem BioAssay (EPA / NIEHS):
Records with an inconclusive call do not appear. Calls of active or inactive are those of the source. Rule for the calls: active = hit-call score of the fitted dose curve at least 0.9, where 1 is the maximum; inconclusive = response in the unintended direction; inactive = score below 0.9.

Each molecule was assayed on glucuronosyltransferase (UGT1A1), UGT1A1 (gene 54658) (assay: CLD_UGT1A1_48hr: CellzDirect (CLD) Gene Expression Assay for glucuronosyltransferase (UGT1A1) at 48 hours (AID 2283709);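 note: actives increase expression relative to DMSO so potency refers to induction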).
How it was run: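 Human primary hepatocytes dosed daily for two days (0.2% DMSO vehicle), harvested at 48 h. UGT1A1 mRNA induction measured by quantitative nuclease protection assay with chemiluminescence; gain of signal versus DMSO; cytotoxicity flagged from morphology.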
`CSC1=N[C@@](C)(c2ccccc2)C(=O)N1Nc1ccccc1` was tested, and the outcome was “inactive”. For `Cc1ccn2nc(S(=O)(=O)Nc3c(F)cccc3F)nc2n1`, the outcome was “inactive”. For `Nc1c(Cl)cc([N+](=O)[O-])cc1Cl`, the outcome was “inactive”. In the case of `CCCCSP(=O)(SCCCC)SCCCC`, the AC50 is reported as 20 µM (active). `CCOP(=O)(OCC)Oc1cc(C)nc(C(C)C)n1` was tested, and the outcome was “inactive”. With `CC(=NC#N)N(C)Cc1ccc(Cl)nc1` the outcome was “inactive”. With `CCOP(=S)(Oc1cnc(C(C)(C)C)nc1)OC(C)C` (stereo not given) the AC50 was 0.439 µM (active). In the case of `COc1cc(OC)nc(Sc2cccc(Cl)c2C(=O)O)n1`, the outcome is reported as “inactive”. With `C#CC(C)(C)NC(=O)c1cc(Cl)cc(Cl)c1` the AC50 was 6.38 µM (active). With `O=C(O)c1cc(Oc2ccc(C(F)(F)F)cc2Cl)ccc1[N+](=O)[O-]` the outcome was “inactive”. For `CC(COc1ccc(Oc2ccccc2)cc1)Oc1ccccn1` (stereo not given), the AC50 was 4.89 µM (active). For `CCCCN(CC)c1c([N+](=O)[O-])cc(C(F)(F)F)cc1[N+](=O)[O-]`, the AC50 was 7.05 µM (active). For `CCCCOC(=O)c1ccccc1C(=O)O`, the outcome was “inactive”. `CCCSP(=O)(OCC)Oc1ccc(Br)cc1Cl` (stereo not given) was tested, and the AC50 was 20 µM (active). With `CC(C)[C@H](C(=O)O[C@H](C#N)c1cccc(Oc2ccccc2)c1)c1ccc(Cl)cc1` the AC50 was 7.47 µM (active). `CCOP(=S)(OCC)SCCSCC` was tested, and the AC50 was 4.17 µM (active). `CCCCOC(=O)[C@@H](C)Oc1ccc(Oc2ccc(C#N)cc2F)cc1` was tested, and the outcome was “inactive”. `CN(C)NC(=O)CCC(=O)O` was tested, and the outcome was “inactive”. `CNC(=O)Oc1cccc2c1OC(C)(C)O2` was tested, and the outcome was “inactive”. In the case of `C[N+]1(C)CCCCC1`, the outcome is reported as “inactive”. With `CCNc1nc(Cl)nc(NC(C)(C)C#N)n1` the outcome was “inactive”. In the case of `CC(C)=CC1C(C(=O)OCN2C(=O)C3=C(CCCC3)C2=O)C1(C)C` (stereo not given), the outcome is reported as “inactive”. In the case of `C=C(C)[C@H]1Cc2c(ccc3c2O[C@@H]2COc4cc(OC)c(OC)cc4[C@@H]2C3=O)O1`, the outcome is reported as “inactive”. For `CCCOc1nn(C(=O)NS(=O)(=O)c2ccccc2C(=O)OC)c(=O)n1C`, the outcome was “inactive”. `COP(=O)(OC)OC(Br)C(Cl)(Cl)Br` (stereo not given) was tested, and the outcome was “inactive”. With `CC(C1CC1)C(O)(Cn1cncn1)c1ccc(Cl)cc1` (stereo not given) the outcome was “inactive”. In the case of `CCOP(=S)(OCC)Oc1ccc2c(C)c(Cl)c(=O)oc2c1`, the outcome is reported as “inactive”. `CCOP(=O)(NC(C)C)Oc1ccc(SC)c(C)c1` (stereo not given) was tested, and the outcome was “inactive”. With `COP(=O)(NC(C)=O)SC` (stereo not given) the outcome was “inactive”. In the case of `Cc1nn(-c2cc(NS(C)(=O)=O)c(Cl)cc2Cl)c(=O)n1C(F)F`, the outcome is reported as “inactive”. `COc1cccc(C(=O)NN(C(=O)c2cc(C)cc(C)c2)C(C)(C)C)c1C` was tested, and the AC50 was 8.82 µM (active).

The molecules below were run on sulfotransferase (SULT2A), SULT2A1 (gene 6822) (assay: CLD_SULT2A_48hr: CellzDirect (CLD) Gene Expression Assay for sulfotransferase (SULT2A) at 48 hours (AID 2283710);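 note: hits raise SULT2A1 transcript above the 0.2% DMSO vehicle baseline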).
How it was run: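 Primary human hepatocytes (two donor preparations) dosed daily for two days with chemicals at multiple concentrations, vehicle 0.2% DMSO; SULT2A1 mRNA induction at 48 h by quantitative nuclease protection assay, chemiluminescent read-out, fitted for gain of signal versus DMSO.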
For `O=[N+]([O-])c1cc(C(F)(F)F)c(Cl)c([N+](=O)[O-])c1Nc1ncc(C(F)(F)F)cc1Cl`, the outcome was “inactive”. In the case of `Cc1ccn2nc(S(=O)(=O)Nc3c(F)cccc3F)nc2n1`, the outcome is reported as “inactive”. In the case of `Nc1c(Cl)cc([N+](=O)[O-])cc1Cl`, the outcome is reported as “inactive”. With `CCCCSP(=O)(SCCCC)SCCCC` the AC50 was 33.4 µM (active). For `CCOP(=O)(OCC)Oc1cc(C)nc(C(C)C)n1`, the AC50 was 4.2 µM (active). With `CC(=NC#N)N(C)Cc1ccc(Cl)nc1` the outcome was “inactive”. `COc1cc(OC)nc(Sc2cccc(Cl)c2C(=O)O)n1` was tested, and the outcome was “inactive”. In the case of `C#CC(C)(C)NC(=O)c1cc(Cl)cc(Cl)c1`, the AC50 is reported as 5.38 µM (active). `O=C(O)c1cc(Oc2ccc(C(F)(F)F)cc2Cl)ccc1[N+](=O)[O-]` was tested, and the outcome was “inactive”. `CC(COc1ccc(Oc2ccccc2)cc1)Oc1ccccn1` (stereo not given) was tested, and the outcome was “inactive”. In the case of `CCCCN(CC)c1c([N+](=O)[O-])cc(C(F)(F)F)cc1[N+](=O)[O-]`, the outcome is reported as “inactive”. `CCCCOC(=O)c1ccccc1C(=O)O` was tested, and the outcome was “inactive”. For `CCCSP(=O)(OCC)Oc1ccc(Br)cc1Cl` (stereo not given), the outcome was “inactive”. With `CC(C)[C@H](C(=O)O[C@H](C#N)c1cccc(Oc2ccccc2)c1)c1ccc(Cl)cc1` the outcome was “inactive”. In the case of `CCOP(=S)(OCC)SCCSCC`, the outcome is reported as “inactive”. `CCCCOC(=O)[C@@H](C)Oc1ccc(Oc2ccc(C#N)cc2F)cc1` was tested, and the outcome was “inactive”. With `CN(C)NC(=O)CCC(=O)O` the outcome was “inactive”. For `C[N+]1(C)CCCCC1`, the outcome was “inactive”. `CCNc1nc(Cl)nc(NC(C)(C)C#N)n1` was tested, and the outcome was “inactive”. `CC(C)=CC1C(C(=O)OCN2C(=O)C3=C(CCCC3)C2=O)C1(C)C` (stereo not given) was tested, and the outcome was “inactive”. In the case of `C=C(C)[C@H]1Cc2c(ccc3c2O[C@@H]2COc4cc(OC)c(OC)cc4[C@@H]2C3=O)O1`, the outcome is reported as “inactive”. In the case of `COP(=O)(OC)OC(Br)C(Cl)(Cl)Br` (stereo not given), the outcome is reported as “inactive”. `CC(C1CC1)C(O)(Cn1cncn1)c1ccc(Cl)cc1` (stereo not given) was tested, and the outcome was “inactive”. In the case of `CCOP(=S)(OCC)Oc1ccc2c(C)c(Cl)c(=O)oc2c1`, the outcome is reported as “inactive”. For `CCOP(=O)(NC(C)C)Oc1ccc(SC)c(C)c1` (stereo not given), the outcome was “inactive”. In the case of `COP(=O)(NC(C)=O)SC` (stereo not given), the outcome is reported as “inactive”. In the case of `Cc1nn(-c2cc(NS(C)(=O)=O)c(Cl)cc2Cl)c(=O)n1C(F)F`, the outcome is reported as “inactive”. With `CN(C)[C@@H]1C(=O)C(C(N)=O)=C(O)[C@@]2(O)C(=O)C3=C(O)c4c(O)cccc4[C@@](C)(O)[C@H]3[C@H](O)[C@@H]12` the outcome was “inactive”. In the case of `COc1cccc(C(=O)NN(C(=O)c2cc(C)cc(C)c2)C(C)(C)C)c1C`, the outcome is reported as “inactive”.
